The record followed here is the supplement of paper PMC10681739.

The target in test [1] is T1, ETS1 (UniProt P14921).
T1 sequence: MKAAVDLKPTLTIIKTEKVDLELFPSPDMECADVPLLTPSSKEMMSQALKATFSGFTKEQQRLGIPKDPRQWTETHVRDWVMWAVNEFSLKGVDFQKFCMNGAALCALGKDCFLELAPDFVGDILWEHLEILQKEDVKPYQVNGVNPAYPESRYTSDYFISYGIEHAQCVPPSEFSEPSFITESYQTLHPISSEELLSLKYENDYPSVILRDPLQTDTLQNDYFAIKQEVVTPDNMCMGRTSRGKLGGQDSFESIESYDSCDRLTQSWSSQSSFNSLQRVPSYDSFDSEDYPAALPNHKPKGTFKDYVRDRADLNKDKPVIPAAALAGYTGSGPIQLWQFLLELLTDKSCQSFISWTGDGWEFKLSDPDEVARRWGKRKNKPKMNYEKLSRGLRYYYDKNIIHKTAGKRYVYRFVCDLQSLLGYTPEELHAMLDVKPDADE
Description: ETS1 binding intensity (PBM fluorescence), ETS1 alone (arbitrary fluorescence units); higher = stronger binding. The settings on record: ETS1 concentration 1 nM; RUNX1 concentration 0 nM.

Test [2] has as its target RUNX1 (UniProt Q01196). Description: RUNX1 binding intensity (PBM fluorescence), RUNX1 alone (arbitrary fluorescence units); higher = stronger binding. The settings on record: RUNX1 concentration 2 nM; ETS1 concentration 0 nM. The procedure:
(§1)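 Cooperative gcPBM on 36-bp genomic probes with neighbouring ETS1 and RUNX1 sites. Recombinant human RUNX1 (2 nM) was incubated alone or with ETS1 (25 nM) and detected with anti-RUNX1 antibody plus Alexa488 secondary. Values are medians over 4 replicate spots; the RUNX1+ETS1 data were normalised to the RUNX1-only data. The probes sit in constant array flanks that are not printed.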

Test [3] has as its target T1, ETS1. The test can be described thus: ETS1 binding intensity (PBM fluorescence) in presence of RUNX1, normalised to ETS1-only experiment (arbitrary fluorescence units); higher = stronger binding. The following applies: ETS1 concentration 1 nM; RUNX1 concentration 25 nM.
The target of test [4] is RUNX1 (UniProt Q01196). The test can be described thus: RUNX1 binding intensity (PBM fluorescence) in presence of ETS1, normalised to RUNX1-only experiment (arbitrary fluorescence units); higher = stronger binding. The settings on record: RUNX1 concentration 2 nM; ETS1 concentration 25 nM. The procedure: as §1
Sequence of RUNX1 (Q01196 whole entry): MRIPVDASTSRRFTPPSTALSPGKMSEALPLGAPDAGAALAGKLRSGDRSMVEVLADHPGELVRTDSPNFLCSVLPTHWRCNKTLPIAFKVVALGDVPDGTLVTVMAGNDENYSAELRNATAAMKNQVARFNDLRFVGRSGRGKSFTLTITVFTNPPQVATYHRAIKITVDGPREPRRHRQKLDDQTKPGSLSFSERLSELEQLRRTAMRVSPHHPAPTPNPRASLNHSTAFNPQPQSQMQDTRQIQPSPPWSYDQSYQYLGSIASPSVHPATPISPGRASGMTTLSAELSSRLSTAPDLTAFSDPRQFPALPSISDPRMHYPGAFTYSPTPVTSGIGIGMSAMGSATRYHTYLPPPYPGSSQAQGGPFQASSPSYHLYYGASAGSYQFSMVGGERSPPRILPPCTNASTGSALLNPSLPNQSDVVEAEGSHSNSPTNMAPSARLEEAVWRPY
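Wherever RUNX1 binding intensity (PBM fluorescence) in presence of ETS1, normalised to RUNX1-only experiment is given: Full-length recombinant human ETS1 or RUNX1 bound to double-stranded 36-bp genomic probes on microarrays, detected by protein-specific primary antibody and Alexa488 secondary, spot fluorescence as median of four replicate spots.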
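Wherever RUNX1 binding intensity (PBM fluorescence), RUNX1 alone is given: Full-length recombinant human RUNX1 bound to double-stranded 36-bp genomic probes on a high-density microarray, scored as Alexa488 fluorescence per spot via anti-RUNX1 antibody, median of four replicate spots.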

As for TAGGCAGGCAGGATGTGCCTATAAGCCACATGAATG, the ETS1 binding intensity was found to be 1930 in the test with ETS1 [1] and 2240 with ETS1 [3]. Moreover, the RUNX1 binding intensity with RUNX1 [2] came to 726; in the test with RUNX1 [4], 962.

AAAGACAGGATGTGGGGGAGTGAGCCACAAGGGCCC: the values for the ETS1 binding intensity in the test with ETS1 [1] and with ETS1 [3] were 1160 and 1720, respectively. For the same sequence, the RUNX1 binding intensity was 752 with RUNX1 [2] and 2080 with RUNX1 [4].

Regarding TCGCTTCCGGTGTCGGTTACAGACTGTGGTTGCCAT, the ETS1 binding intensity is 3090 with ETS1 [1] and 6190 with ETS1 [3]. Besides, the RUNX1 binding intensity in the test with RUNX1 [2] is 906; with RUNX1 [4] it was 3330.

For CGGGAACACCCACTTCCGCCACAGACCTGCTCAAAA, the results for the ETS1 binding intensity in the test with ETS1 [1] and with ETS1 [3] were 1400 and 1380, respectively. Besides, the RUNX1 binding intensity with RUNX1 [2] turned out to be 1090; with RUNX1 [4], 3820.

Consider GAGTTCCGCCTCGCCGTTTGTCCCTTGCGGTACCCG, for which the ETS1 binding intensity in the test with ETS1 [1] was 351; with ETS1 [3], 620. Also, the RUNX1 binding intensity was found to be 890 with RUNX1 [2] and 2030 in the test with RUNX1 [4].

Turning to GACCACTTCCTTTCTGTGTTTTGTGGTTTCACAACT, the ETS1 binding intensity was found to be 555 with ETS1 [1] and 1650 with ETS1 [3]. Also, the RUNX1 binding intensity amounted to 2430 in the test with RUNX1 [2] and 9060 with RUNX1 [4].

On to CCAGCCACTTCCGCTCGTCCGCCTAATACCGCGCCT, for which the ETS1 binding intensity in the test with ETS1 [1] is 2130; with ETS1 [3], 2430. For the same sequence, the figures for the RUNX1 binding intensity with RUNX1 [2] and in the test with RUNX1 [4] were 1420 and 4930, respectively.

Regarding AAGTTCTTCCGGGTCTGCAGTCTGTGGTGTGTTTGC, the ETS1 binding intensity with ETS1 [1] came to 478; with ETS1 [3], 422. Further, the RUNX1 binding intensity in the test with RUNX1 [2] stood at 810; with RUNX1 [4] it was 1710.

GATCCCCCTCCTCCATCCTGTGGCTTCGGGTTGCCG: the ETS1 binding intensity is 482 with ETS1 [1] and 420 in the test with ETS1 [3]. Besides, the RUNX1 binding intensity was determined as 819 in the test with RUNX1 [2] and 1150 with RUNX1 [4].

With CAGCAGCACCTGCATCCGCTGCGGGAGTCCGAGCCG, the values for the ETS1 binding intensity in the test with ETS1 [1] and with ETS1 [3] were 515 and 491, respectively. Besides, the RUNX1 binding intensity worked out at 778 with RUNX1 [2] and 1030 with RUNX1 [4].

For the sequence GACAGGAAGCCCGCGGCAGCCTCCGTGGTTGCAGAT, the figures for the ETS1 binding intensity with ETS1 [1] and with ETS1 [3] were 562 and 687, respectively. In addition, the RUNX1 binding intensity was 773 with RUNX1 [2] and 1090 with RUNX1 [4].

As to TGCCACATCCTGCCCCTCCCCAGGTCTAACCACCAA, the ETS1 binding intensity with ETS1 [1] was determined as 696; with ETS1 [3], 754. Besides, the RUNX1 binding intensity was 1260 with RUNX1 [2] and 3360 with RUNX1 [4].

In the case of GACCTGCCTTCCGGCCTCCGTCACATGACCGCACAG, the ETS1 binding intensity with ETS1 [1] worked out at 556; with ETS1 [3], 1210. Also, the RUNX1 binding intensity with RUNX1 [2] came out at 1110; with RUNX1 [4] it was 2000.

Regarding GCCTGTGGAGTTGCAGGATGTGGTTGGCGAAAAGAA, the ETS1 binding intensity was 2130 with ETS1 [1] and 7880 with ETS1 [3]. In addition, the RUNX1 binding intensity stood at 905 in the test with RUNX1 [2] and 1360 in the test with RUNX1 [4].
